Assay [1] deals with Lysosomal acid glucosylceramidase (Homo sapiens) (UniProt P04062). Briefly: Glucocerebrosidase-p2 (AID 348; in the data active = potency below about 10 µM; also: potency is read from the fitted curve at half-maximal effect). The conditions noted are these: purified GBA, blue fluorogenic substrate, 40 min. An outline of the steps: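 Normal human glucocerebrosidase (0.2 nM) with blue fluorogenic substrate (80 uM final) in citrate/phosphate pH 5.9 with 10mM sodium taurocholate, 0.01% tween-20; 40 min RT, NaOH/glycine stop; fluorescence Ex 365/Em 440; AC50 from a titration from 0.6 nM upwards.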
Chain of Lysosomal acid glucosylceramidase (Homo sapiens) (P04062 whole entry, looked up): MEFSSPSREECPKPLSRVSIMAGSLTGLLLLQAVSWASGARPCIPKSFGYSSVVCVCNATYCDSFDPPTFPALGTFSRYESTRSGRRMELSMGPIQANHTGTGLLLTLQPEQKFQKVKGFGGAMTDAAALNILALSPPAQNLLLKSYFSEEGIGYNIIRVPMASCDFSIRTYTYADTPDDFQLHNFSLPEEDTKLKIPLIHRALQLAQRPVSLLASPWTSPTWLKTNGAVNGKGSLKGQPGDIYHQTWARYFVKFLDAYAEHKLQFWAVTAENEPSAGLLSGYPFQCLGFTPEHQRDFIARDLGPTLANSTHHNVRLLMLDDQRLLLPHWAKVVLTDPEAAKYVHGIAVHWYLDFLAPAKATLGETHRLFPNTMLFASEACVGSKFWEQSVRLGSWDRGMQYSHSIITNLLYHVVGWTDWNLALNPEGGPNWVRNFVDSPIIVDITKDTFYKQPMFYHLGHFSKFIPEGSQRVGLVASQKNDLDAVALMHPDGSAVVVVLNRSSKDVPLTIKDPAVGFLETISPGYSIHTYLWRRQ

Assay [2] in a line: AP1 Signaling Pathway (AID 357; active = well fitted curve in either direction with a large enough effect, not every such curve was filed as active;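 also: ME-180 reporter cells stimulated with EGF at its EC50 level; % is scaled to controls: 0 for no effect and ±100 for the full control effect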). The conditions noted are these: ME-180 AP-1-bla reporter, EGF-induced, beta-lactamase ratio, 5 h; at 7.69 µM (top of the series) unless noted. The gist of the method: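 Beta-lactamase reporter under AP-1 response element, ME-180 background. Stimulus: EC50 EGF. Compound exposure 5 h, 37 °C. Detection: CCF4, 2.5 h RT, 460/530 nm. Values: AC50 from titration.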

The target of assay [3] is Cytochrome P450 1A2 (Homo sapiens) (UniProt P05177). The assay is described as follows: p450-cyp1a2 (AID 410). Also: potency is read from the fitted curve at half-maximal effect.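 As to activity change, negative = inhibition: -100% = full effect of reference inhibitor.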 The conditions noted are these: recombinant CYP1A2, luciferin-ME demethylation, luminescence; series mostly up to 57 µM. An outline of the steps:
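O-Demethylation of luciferin 6' methyl ether by human CYP1A2 is monitored as luciferase luminescence. Substrate sits at Km (100uM); enzyme is 20nM. Values are scaled to 57 uM furafylline as maximal inhibition.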

Assay [4] in a line: Stat Signaling Pathway (AID 446; active = well fitted curve in either direction with a large enough effect, not every such curve was filed as active;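 also: ME-180 cervical cancer cells given 40 pM IL-6 alongside compound; SIE-controlled beta-lactamase reporter measured as 460/530 nm FRET emission ratio; % is scaled to controls: 0 for no effect and ±100 for the full control effect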). The conditions noted are these: ME-180 SIE beta-lactamase reporter, IL-6 stimulated, 5 h; at 7.69 µM (top of the series) unless noted. An outline of the steps: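 Emission at 460 and 530 nm (excitation 405 nm) reports SIE-controlled beta-lactamase in ME-180 cells. Cells received compound with 40 pM IL-6 for 5 hrs at 37 C; data scaled between 300 pM IL-6 and 125 nM JAK-inhibitor controls.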

Assay [5] concerns the target Glucocorticoid receptor (Homo sapiens) (UniProt P04150). The assay is described as follows: GR-EFC Redistribution (AID 451). Also: potency is read from the fitted curve at half-maximal effect. The conditions noted are these: CHO-K1 GR-EFC translocation, beta-gal luminescence, 2 h. An outline of the steps:
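CHO-K1 cells stably expressing nuclear-localized β-gal enzyme acceptor and GR fused C-terminally to the enzyme donor fragment; ligand-driven nuclear translocation restores β-gal by complementation. Compounds titrated up to 46 uM final, 2 h at 37 °C; luminescence read.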

The target of assay [6] is Mitogen-activated protein kinase 10 (Mus musculus) (UniProt Q61831). The assay is described as follows: JNK3 AlphaScreen Assay (AID 530; active = well fitted curve in either direction with a large enough effect, not every such curve was filed as active;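 also: kinase came from lysate of stimulated human HepG2 cells; signal reports phosphorylation of biotinylated GST-cJun 1-79 at Ser73 with 10 µM ATP; % is scaled to controls: 0 for no effect and ±100 for the full control effect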). The conditions noted are these: JNK3 lysate, c-Jun phosphorylation; series mostly up to 57.1 µM. The gist of the method:
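Phosphorylation of biotinylated GST-cJun(1-79) at Ser73 is measured by AlphaScreen proximity luminescence. Enzyme is JNK3 in HepG2 lysates activated with interleukin-1beta and tumor necrosis factor alpha; ATP is 10 uM final.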
On the technique in general: In Alpha technology, singlet oxygen from a donor bead excites a nearby acceptor bead.

Assay [7] addresses 3',5'-cyclic-AMP phosphodiesterase 4B (Homo sapiens) (UniProt Q07343). Briefly: qHTS Assay for Inhibitors of PDE-IV (AID 607; active = well fitted activation curve with a large enough effect in the main read-out, with a control signal flat, not every such curve was filed as active; also: % of control where 0% means no effect). The conditions noted are these: HEK293 ACTOne CNG channel cells, membrane potential fluorescence; series mostly up to 22.9 µM. The gist of the method:
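The readout is membrane depolarisation from a cAMP-sensing CNG channel, detected with a potential dye at ex 535/em 590. Cells were HEK293-derived (endogenous PDE-IV) at 1000 cells/well, titrated up to 22.9 uM final.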

The target in assay [8] is Cytochrome P450 3A4 (Homo sapiens) (UniProt P08684). The assay is described as follows: qHTS Assay for Inhibitors and Substrates of Cytochrome P450 3A4 (AID 884; active = well fitted curve in the direction sought with a large enough effect; an effect the other way counts as inactive or inconclusive; also: % is scaled to controls: 0 for no effect and ±100 for the full control effect; nearly all actives have a fitted effect of over 50% in size). The conditions noted are these: recombinant CYP3A4, Luciferin-PPXE luminescence; series mostly up to 57.1 µM. The gist of the method:
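Luminescent readout of luciferin produced by CYP3A4 (20 nM) dealkylation of Luciferin-PPXE, 25 uM (its KM). NADPH-driven reaction ran 60 min at RT after 10 min compound preincubation; data scaled to 57 uM ketoconazole as 100% inhibition.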
A general note: In qHTS, concentration-response curves come from the screen itself.

Assay [9] in a line: qHTS Assay for Identification of Small Molecule Agonists for Hypoxia Response Element Signaling Pathway (AID 914; active = well fitted activation curve with a large enough effect in the signal ratio, with a control signal flat, not every such curve was filed as active; the % refers to the signal ratio; also: % of control where 0% means no effect). The conditions noted are these: ME-180 (cervical carcinoma) HRE-bla reporter, beta-lactamase ratio, CoCl2, 17 h; activation: stronger effect = higher value. The gist of the method: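 Read-out: CCF4 FRET ratio of 460nm to 530nm emission (excitation 405nm) after 2.5 hours at room temperature, taken from HRE-bla ME-180 cells that had been exposed to compound and EC50 CoCl2 for 17 hours.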

Assay [10] in a line: qHTS Assay for Lipid Storage Modulators (AID 1519). The conditions noted are these: Drosophila S3 cells, BODIPY lipid droplet/cell ratio, laser cytometry, cells loaded with oleic acid; for activity change, negative = inhibition: at 57.5 µM (top of the series). An outline of the steps: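 Cells seeded at 5,000 per well were treated with compounds over a concentration series and loaded with oleic acid (400 uM, as added). Lipid droplet fluorescence (488 nm excitation, 500-530 nm channel) was read by laser-scanning cytometry and normalized to 20 uM Triacsin C.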

Assay [11] in a line: Primary qHTS for small molecule stabilizers of the endoplasmic reticulum resident proteome: Secreted ER Calcium Modulated Protein (SERCaMP) assay (AID 1508630; active = well fitted curve in the direction sought with a large enough effect; an effect the other way counts as inactive or inconclusive; also: % is scaled to controls: 0 for no effect and ±100 for the full control effect). The conditions noted are these: SH-SY5Y GLuc-SERCaMP (Gaussia luciferase released on ER calcium loss) secretion, thapsigargin, luminescence; series mostly up to 38.4 µM. An outline of the steps: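 The SH-SY5Y reporter protocol was run at 3 concentrations up to 38.3 uM (primary) or 11 concentrations (follow-up): 16 h compound, 100 nM thapsigargin for 4 h, then extracellular luciferase luminescence.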

In assay [12] the target is Cytochrome P450 3A4 (Homo sapiens) (UniProt P08684). The assay is described as follows: qHTS Assay for Activators of Cytochrome P450 3A4 (AID 885; active = well fitted curve in the direction sought with a large enough effect; an effect the other way counts as inactive or inconclusive; also: nearly all actives have a fitted effect of over 65% in size; also: potency is read from the fitted curve at half-maximal effect). The conditions noted are these: recombinant CYP3A4, Luciferin-PPXE luminescence, 60 min; series mostly up to 57.1 µM. An outline of the steps: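 Activators are scored by enhanced luminescence from CYP3A4 conversion of luciferin-PPXE (25uM, equal to KM) to luciferin, after 60 min at RT with an NADPH-regenerating system.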
Chain of Cytochrome P450 3A4 (Homo sapiens) (P08684 whole entry, looked up): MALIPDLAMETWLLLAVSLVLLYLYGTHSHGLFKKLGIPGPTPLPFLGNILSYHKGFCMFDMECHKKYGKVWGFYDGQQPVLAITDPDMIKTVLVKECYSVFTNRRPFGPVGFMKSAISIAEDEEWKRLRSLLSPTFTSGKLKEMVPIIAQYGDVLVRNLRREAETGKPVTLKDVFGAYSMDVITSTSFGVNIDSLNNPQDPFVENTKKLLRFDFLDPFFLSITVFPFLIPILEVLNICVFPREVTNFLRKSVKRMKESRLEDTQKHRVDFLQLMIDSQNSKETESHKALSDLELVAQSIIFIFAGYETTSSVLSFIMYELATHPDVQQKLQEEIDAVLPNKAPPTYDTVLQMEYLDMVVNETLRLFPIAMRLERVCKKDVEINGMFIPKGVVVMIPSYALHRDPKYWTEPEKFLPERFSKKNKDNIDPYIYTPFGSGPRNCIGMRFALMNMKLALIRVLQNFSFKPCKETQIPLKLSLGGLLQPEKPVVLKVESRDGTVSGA

Setting [13] is: measured here: cell count channel max response.
Where [14] appears, read: measured here: lipid channel max response.

Results filed as inconclusive are left out. Active and inactive are the calls of the source. Unless noted, calls follow the shape of the full dose curve.

Chain of Glucocorticoid receptor (Homo sapiens) (P04150 whole entry, looked up, the tested form may be a part): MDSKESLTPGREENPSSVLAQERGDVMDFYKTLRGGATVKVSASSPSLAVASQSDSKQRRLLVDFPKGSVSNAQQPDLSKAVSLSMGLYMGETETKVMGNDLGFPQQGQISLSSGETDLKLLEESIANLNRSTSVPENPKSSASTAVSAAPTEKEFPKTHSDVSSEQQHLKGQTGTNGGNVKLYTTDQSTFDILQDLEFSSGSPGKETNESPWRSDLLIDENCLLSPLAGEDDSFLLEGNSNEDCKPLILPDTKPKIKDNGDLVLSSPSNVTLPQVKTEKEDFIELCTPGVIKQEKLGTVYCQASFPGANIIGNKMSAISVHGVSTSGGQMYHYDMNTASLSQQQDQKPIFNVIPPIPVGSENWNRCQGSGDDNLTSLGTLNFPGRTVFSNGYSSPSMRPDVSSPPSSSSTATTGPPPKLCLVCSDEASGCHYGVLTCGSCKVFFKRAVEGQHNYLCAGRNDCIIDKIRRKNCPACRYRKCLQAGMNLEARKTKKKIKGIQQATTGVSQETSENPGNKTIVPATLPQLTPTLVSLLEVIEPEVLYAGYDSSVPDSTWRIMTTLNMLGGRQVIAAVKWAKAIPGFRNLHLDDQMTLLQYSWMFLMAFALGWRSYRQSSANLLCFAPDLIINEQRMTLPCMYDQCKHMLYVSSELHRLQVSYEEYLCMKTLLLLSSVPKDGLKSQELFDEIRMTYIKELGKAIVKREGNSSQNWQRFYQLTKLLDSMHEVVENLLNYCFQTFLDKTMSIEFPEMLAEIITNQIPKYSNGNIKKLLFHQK
Chain of Cytochrome P450 1A2 (Homo sapiens) (P05177 whole entry, looked up): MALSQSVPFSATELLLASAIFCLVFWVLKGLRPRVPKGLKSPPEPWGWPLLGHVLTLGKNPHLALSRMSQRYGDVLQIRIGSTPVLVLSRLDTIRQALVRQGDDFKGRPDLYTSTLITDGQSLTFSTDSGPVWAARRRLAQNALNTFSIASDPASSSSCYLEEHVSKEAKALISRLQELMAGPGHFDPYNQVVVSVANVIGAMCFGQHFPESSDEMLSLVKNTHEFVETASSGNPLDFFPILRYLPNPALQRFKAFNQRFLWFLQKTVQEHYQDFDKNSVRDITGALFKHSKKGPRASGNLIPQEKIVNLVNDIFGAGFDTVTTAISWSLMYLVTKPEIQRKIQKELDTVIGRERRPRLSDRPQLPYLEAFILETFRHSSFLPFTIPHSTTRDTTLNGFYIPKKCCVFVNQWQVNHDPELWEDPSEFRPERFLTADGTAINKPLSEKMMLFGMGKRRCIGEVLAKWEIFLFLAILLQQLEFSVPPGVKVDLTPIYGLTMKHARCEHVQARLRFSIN
Chain of 3',5'-cyclic-AMP phosphodiesterase 4B (Homo sapiens) (Q07343 whole entry, looked up): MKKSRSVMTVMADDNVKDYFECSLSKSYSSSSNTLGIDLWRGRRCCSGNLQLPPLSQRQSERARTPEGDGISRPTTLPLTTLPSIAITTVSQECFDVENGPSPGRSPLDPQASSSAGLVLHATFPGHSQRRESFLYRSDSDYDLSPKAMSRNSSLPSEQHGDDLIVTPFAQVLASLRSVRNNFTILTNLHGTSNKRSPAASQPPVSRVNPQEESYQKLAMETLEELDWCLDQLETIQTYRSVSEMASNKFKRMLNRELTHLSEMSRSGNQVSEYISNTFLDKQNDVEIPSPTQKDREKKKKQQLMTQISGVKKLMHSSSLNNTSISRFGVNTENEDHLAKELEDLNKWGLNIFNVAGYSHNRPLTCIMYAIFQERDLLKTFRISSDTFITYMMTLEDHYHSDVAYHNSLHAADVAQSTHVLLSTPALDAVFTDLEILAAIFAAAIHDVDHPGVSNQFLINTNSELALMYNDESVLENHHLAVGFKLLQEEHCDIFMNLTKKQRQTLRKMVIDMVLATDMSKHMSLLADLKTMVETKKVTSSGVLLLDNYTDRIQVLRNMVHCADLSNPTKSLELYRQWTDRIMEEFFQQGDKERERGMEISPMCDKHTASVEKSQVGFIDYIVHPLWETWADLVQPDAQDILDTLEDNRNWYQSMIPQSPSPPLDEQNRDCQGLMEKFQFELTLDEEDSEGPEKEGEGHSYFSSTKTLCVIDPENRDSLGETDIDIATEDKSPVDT

In the case of `O=C(c1ccco1)N1CCC2(CCN(Cc3nccs3)CC2)CC1`, the Potency was > 11.4 µM (inactive) in [1] and > 46 µM (inactive) in [5]. Also, the figures for the activity change, negative = inhibition in assay [2] and in [10] were 5.22% (inactive) and 1% (inactive), respectively. The Potency result in assay [3], in [6], in [7] and in assay [8] was “inactive” each time. Further, the activity, negative = inhibition in assay [4] is 4.68% (inactive). In assay [9], the activation is -9.81% (inactive). Also, the results for the max response in [10] (setting [13]) and in assay [10] (setting [14]) were 8.57% and 12.6%, respectively. Further, the result in [11] was inactive.
For `Cc1noc(C)c1C(=O)N1CCC2(CCCN(Cc3ccccc3)C2)CC1`, the Potency in assay [1] was > 11.4 µM (inactive); in assay [5], > 46 µM (inactive). Besides, the activity change, negative = inhibition in assay [2] was 3.01% (inactive); in assay [10] it was 4.04% (inactive). The Potency entry in assay [3], in assay [6], in assay [7] and in assay [12] was “inactive” throughout. Further, in assay [4], the activity, negative = inhibition is 4.66% (inactive). For the same compound, the results for the max response in assay [10] (setting [13]) and in assay [10] (setting [14]) were 15.8% and 21.7%, respectively. Further, in assay [11], the outcome was inactive.
As to `CC(C)CN1CCCC2(CCN(C(=O)c3cccc(F)c3)CC2)C1`, the values for the Potency in [1] and in assay [5] were > 11.4 µM (inactive) and > 46 µM (inactive), respectively. Also, the activity change, negative = inhibition in assay [2] is -3.93% (inactive); in [10] it was 2.15% (inactive). In addition, the Potency result in [3], in assay [6], in [7] and in [12] was “inactive” in each case. Besides, the activity, negative = inhibition in assay [4] is -0.516% (inactive). Further, the results for the max response in assay [10] (setting [13]) and in assay [10] (setting [14]) were 18.6% and 24.2%, respectively. The result in assay [11] was inactive.
`Cn1cccc1C(=O)N1CCC2(CCN(Cc3nccs3)CC2)CC1`: the Potency in assay [1] was > 11.4 µM (inactive); in assay [5], > 46 µM (inactive). In addition, the activity change, negative = inhibition in assay [2] was -5.06% (inactive); in [10], -0.0655% (inactive). For the same compound, the Potency entry in assay [3], in assay [6], in assay [7] and in [8] was “inactive” in each case. Besides, in assay [4], the activity, negative = inhibition was -1.77% (inactive). Further, the max response in [10] (setting [13]) is -3.13%; in [10] (setting [14]) it was -0.688%. In addition, the outcome in assay [11] was inactive.
As for `Cn1cccc1C(=O)N1CCC2(CCCN(Cc3ccc(C#N)cc3)C2)CC1`, the Potency was > 11.4 µM (inactive) in [1], 12.6 µM (active) in assay [3] and > 46 µM (inactive) in [5]. Besides, the activity change, negative = inhibition in assay [2] is 10.6% (inactive); in [10] it was 1.29% (inactive). Besides, the activity, negative = inhibition in assay [4] was -1.12% (inactive). Further, the Potency entry in [6], in assay [7] and in assay [12] was “inactive” throughout. Further, the max response in assay [10] (setting [13]) amounted to 17.2%; in assay [10] (setting [14]) it was 18.2%. In addition, the outcome in assay [11] was inactive.
In the case of `Cn1cccc1C(=O)N1CCC2(CC1)CCN(C(c1ccccc1)c1ccccc1)CC2`, the Potency is > 11.4 µM (inactive) in assay [1], 5.01 µM (active) in [3], > 46 µM (inactive) in assay [5] and 15.8 µM (active) in [12]. Besides, the figures for the activity change, negative = inhibition in [2] and in assay [10] were -3.6% (inactive) and -19.5% (inactive), respectively. Also, in assay [4], the activity, negative = inhibition is -4.66% (inactive). Besides, the Potency entry in [6], in [7] and in [8] was “inactive” throughout. In addition, the max response in assay [10] (setting [13]) was 11.8%; in assay [10] (setting [14]), -8.47%. Besides, the result in assay [11] was inactive.
As to `COC(=O)N1CCC2(CCCN(Cc3nccs3)C2)CC1`, the figures for the Potency in assay [1] and in assay [5] were > 11.4 µM (inactive) and > 46 µM (inactive), respectively. In addition, the results for the activity change, negative = inhibition in assay [2] and in assay [10] were -9.45% (inactive) and 5.26% (inactive), respectively. Besides, the Potency entry in assay [3], in assay [6], in assay [7] and in assay [12] was “inactive” each time. Further, in assay [4], the activity, negative = inhibition is -5.19% (inactive). Moreover, the max response was 2.22% in assay [10] (setting [13]) and 10.9% in assay [10] (setting [14]). In addition, the result in assay [11] was inactive.

The record behind these values is PubChem BioAssay (NCATS).
